In PubChem BioAssay (NCATS):
Results filed as inconclusive are left out. Activity calls are given as the source filed them. Calls come from the whole dose curve; as a rule, active = well fitted curve in the direction sought with a large enough effect; inconclusive = small, poorly fitted or top-dose-only effect, or another doubt; inactive = no such curve, though single readings can be large; an effect the other way counts as inactive or inconclusive.

What was measured:
[1] = qHTS of pediatric cancer cell lines to identify multiple opportunities for drug repurposing: Primary screen for DAOY cells (AID 1347090); note: potency is the fitted concentration of half-maximal effect; nearly all actives have a fitted effect of over 55% in size
Summary of the method: (§1)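 Cell viability, CellTiter-Glo luminescence; 500-1,000 cells/well, 8- or 11-point titration, 48 h compound exposure at 37 degrees C, 5% CO2. Controls: DMSO neutral, bortezomib 2.3 µM final as positive.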

[2] = qHTS of pediatric cancer cell lines to identify multiple opportunities for drug repurposing: Primary screen for A673 cells (AID 1347092); note: potency is the fitted concentration of half-maximal effect; nearly all actives have a fitted effect of over 45% in size
Summary of the method: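 Cell viability of A673 measured by CellTiter-Glo ATP luminescence after 48 hours compound exposure. Dilution series spanned 0.78 nM to 46 µM (MIPE, 11-point) or 0.59 nM to 46 µM (NPC, 8-point); bortezomib 2.3 uM positive control.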

[3] = qHTS of pediatric cancer cell lines to identify multiple opportunities for drug repurposing: Primary screen for BT-37 cells (AID 1347094); note: potency is the fitted concentration of half-maximal effect
Summary of the method: (§2)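 ATP-based luminescence (CellTiter-Glo) quantifies viability after a 48-hour exposure. Compounds are dosed across 8 or 11 final concentrations; DMSO and 2.3 µM bortezomib serve as controls.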

[4] = qHTS of pediatric cancer cell lines to identify multiple opportunities for drug repurposing: Primary screen for U-2 OS cells (AID 1347096); note: nearly all actives have a fitted effect of over 50% in size; note: potency is the fitted concentration of half-maximal effect
Summary of the method: (§3)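 Cells (500-1,000/well) rested 5 h, then received compounds for 48 h; metabolically active cells were measured by CellTiter-Glo luminescence. Final concentrations spanned up to 46 µM (MIPE, 11-point) or 0.59 nM-46 µM (NPC, 8-point) in primary screens, 11-point in follow-ups.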

[5] = qHTS of pediatric cancer cell lines to identify multiple opportunities for drug repurposing: Primary screen for SK-N-SH cells (AID 1347098); note: potency is the fitted concentration of half-maximal effect; nearly all actives have a fitted effect of over 65% in size
Summary of the method: as §3

[6] = qHTS of pediatric cancer cell lines to identify multiple opportunities for drug repurposing: Primary screen for BT-12 cells (AID 1347101); note: potency is the fitted concentration of half-maximal effect; nearly all actives have a fitted effect of over 25% in size
Summary of the method: as §3

[7] = qHTS of pediatric cancer cell lines to identify multiple opportunities for drug repurposing: Primary screen for RD cells (AID 1347104); note: potency is the fitted concentration of half-maximal effect; nearly all actives have a fitted effect of over 55% in size
Summary of the method: as §2

[8] = qHTS of pediatric cancer cell lines to identify multiple opportunities for drug repurposing: Primary screen for MG 63 (6-TG R) cells (AID 1347105); note: potency is the fitted concentration of half-maximal effect; nearly all actives have a fitted effect of over 50% in size
Summary of the method: as §2

[9] = qHTS of pediatric cancer cell lines to identify multiple opportunities for drug repurposing: Primary screen for SJ-GBM2 cells (AID 1347091); note: potency is the fitted concentration of half-maximal effect
Summary of the method: as §1

[10] = qHTS of pediatric cancer cell lines to identify multiple opportunities for drug repurposing: Primary screen for NB-EBc1 cells (AID 1347095); note: potency is the fitted concentration of half-maximal effect
Summary of the method: as §2

[11] = qHTS of pediatric cancer cell lines to identify multiple opportunities for drug repurposing: Primary screen for NB1643 cells (AID 1347099); note: nearly all actives have a fitted effect of over 50% in size; note: potency is the fitted concentration of half-maximal effect
Summary of the method: as §2

[12] = qHTS of pediatric cancer cell lines to identify multiple opportunities for drug repurposing: Primary screen for LAN-5 cells (AID 1347100); note: potency is the fitted concentration of half-maximal effect
Summary of the method: as §3

[13] = qHTS of pediatric cancer cell lines to identify multiple opportunities for drug repurposing: Primary screen for Rh18 cells (AID 1347102); note: potency is the fitted concentration of half-maximal effect; nearly all actives have a fitted effect of over 65% in size
Summary of the method: as §3

[14] = qHTS of pediatric cancer cell lines to identify multiple opportunities for drug repurposing: Primary screen for OHS-50 cells (AID 1347103); note: potency is the fitted concentration of half-maximal effect; nearly all actives have a fitted effect of over 40% in size
Summary of the method: as §3

[15] = qHTS of pediatric cancer cell lines to identify multiple opportunities for drug repurposing: Primary screen for SK-N-MC cells (AID 1347093); note: potency is the fitted concentration of half-maximal effect
Summary of the method: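 Metabolically active cells were quantified by ATP-dependent luminescence (CellTiter-Glo, 15 min at room temperature) following 48 h treatment. Cells had been plated at 500-1,000 per well and settled for 5 h beforehand.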

[16] = qHTS of pediatric cancer cell lines to identify multiple opportunities for drug repurposing: Primary screen for Saos-2 cells (AID 1347097); note: potency is the fitted concentration of half-maximal effect; nearly all actives have a fitted effect of over 40% in size
Summary of the method: as §2

[17] = qHTS of pediatric cancer cell lines to identify multiple opportunities for drug repurposing: Primary screen for control Hh wild type fibroblast cells (AID 1347106);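 note: series mostly up to about 46 µM; a drop in luminescence marks cytotoxicity and a rise apparent proliferation; nearly all actives have a fitted effect of over 55% in size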
Summary of the method: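 Cells (500-1,000/well) in growth media were settled 5 h at 37 degrees C, then given compounds for 48 h. Viability was read as CellTiter-Glo luminescence. Primary runs used MIPE at 11 points (0.78 nM-46 µM) and NPC at 8 points (0.59 nM-46 µM); follow-ups used 11 points.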

Q: Which Potency [1] does the source give for `N#CCNC(=O)c1ccc(-c2ccnc(Nc3ccc(N4CCOCC4)cc3)n2)cc1` here?
A: 14.8 µM (active)

Q: What about the Potency [2] of the same molecule?
A: 7.43 µM (active)

Q: What about the Potency [3] of the same molecule?
A: 21.7 µM (active)

Q: What about the Potency [4] of the same molecule?
A: inactive

Q: What about the Potency [5] of the same molecule?
A: 12.1 µM (active)

Q: What about the Potency [6] of the same molecule?
A: 17.2 µM (active)

Q: What about the Potency [7] of the same molecule?
A: 16.6 µM (active)

Q: And the Potency [8]?
A: 18.7 µM (active)

Q: What does the source list for `Cc1cc(Nc2ncnc3ccc(-c4ccc(CNCCS(C)(=O)=O)o4)cc23)ccc1Oc1ccn2ncnc2c1`?
A: Potency [1]: 9.35 µM (active); Potency [9]: 5.26 µM (active); Potency [2]: 0.235 µM (active); Potency [3]: 6.11 µM (active); Potency [10]: 4.18 µM (active); Potency [5]: 21.5 µM (active); Potency [11]: 16.6 µM (active); Potency [12]: 14.8 µM (active); Potency [6]: 6.85 µM (active); Potency [13]: 20.9 µM (active); Potency [14]: 1.22 µM (active); Potency [7]: 16.6 µM (active); Potency [8]: 18.7 µM (active)

Q: With `NC1(Cc2ccc(Cl)cc2)CCN(c2ncnc3[nH]ccc23)CC1` as the molecule, how does the Potency [2] read?
A: 14.8 µM (active)

Q: What about the Potency [15] of the same molecule?
A: 3.32 µM (active)

Q: What about the Potency [10] of the same molecule?
A: 11.8 µM (active)

Q: What about the Potency [16] of the same molecule?
A: 5.26 µM (active)

Q: And the Potency [5]?
A: 27.1 µM (active)

Q: And the Potency [11]?
A: 20.9 µM (active)

Q: What about the Potency [12] of the same molecule?
A: 18.7 µM (active)

Q: And the Potency [14]?
A: 6.11 µM (active)

Q: And the Potency [8]?
A: 14.8 µM (active)

Q: Which results are given for `COC(=O)Nc1ccc(-c2nc(N3CCOCC3)c3cnn(C4CCN(Cc5cccnc5)CC4)c3n2)cc1`?
A: Potency [1]: 4.69 µM (active); Potency [2]: 4.69 µM (active); Potency [3]: 0.544 µM (active); Potency [10]: 1.18 µM (active); Potency [4]: inactive; Potency [16]: 0.833 µM (active); Potency [5]: 21.5 µM (active); Potency [11]: inactive; Potency [12]: 14.8 µM (active); Potency [6]: 1.09 µM (active); Potency [13]: 0.935 µM (active); Potency [7]: 1.32 µM (active); Potency [8]: 0.235 µM (active)

Q: With `CC(=O)c1c(C)c2cnc(Nc3ccc(N4CCNCC4)cn3)nc2n(C2CCCC2)c1=O` as the molecule, how does the Potency [2] read?
A: 14.8 µM (active)

Q: And the Potency [15]?
A: 20.9 µM (active)

Q: And the Potency [3]?
A: 24.3 µM (active)

Q: What about the Potency [10] of the same molecule?
A: 20.9 µM (active)

Q: What about the Potency [5] of the same molecule?
A: 24.1 µM (active)

Q: And the Potency [11]?
A: 16.6 µM (active)

Q: And the Potency [13]?
A: 23.5 µM (active)

Q: And the Potency [14]?
A: 19.3 µM (active)

Q: What about the Potency [7] of the same molecule?
A: 18.7 µM (active)

Q: What about the Potency [17] of the same molecule?
A: inactive

Q: For `O=C(Nc1cc(C(F)(F)F)cc(C(F)(F)F)c1)c1cc(Cl)ccc1O`, which Potency [1] is on record?
A: 0.59 µM (active)

Q: And the Potency [9]?
A: 0.235 µM (active)

Q: And the Potency [15]?
A: 0.469 µM (active)

Q: And the Potency [3]?
A: 0.968 µM (active)

Q: And the Potency [10]?
A: 0.296 µM (active)

Q: And the Potency [4]?
A: 4.69 µM (active)

Q: What about the Potency [16] of the same molecule?
A: 2.64 µM (active)

Q: What about the Potency [5] of the same molecule?
A: 2.41 µM (active)

Q: And the Potency [11]?
A: 0.372 µM (active)

Q: And the Potency [6]?
A: 1.72 µM (active)

Q: And the Potency [13]?
A: 4.18 µM (active)

Q: What about the Potency [14] of the same molecule?
A: 0.432 µM (active)

Q: And the Potency [7]?
A: 0.662 µM (active)

Q: What about the Potency [8] of the same molecule?
A: 0.743 µM (active)

Q: What about the Potency [17] of the same molecule?
A: inactive

Q: Which Potency [9] does the source give for `Cn1c(=O)n(-c2ccc(C(C)(C)C#N)cc2)c2c3cc(-c4cnc5ccccc5c4)ccc3ncc21` here?
A: 0.0662 µM (active)

Q: What about the Potency [3] of the same molecule?
A: 0.0544 µM (active)

Q: What about the Potency [10] of the same molecule?
A: 0.372 µM (active)

Q: And the Potency [16]?
A: 0.235 µM (active)

Q: And the Potency [11]?
A: inactive

Q: And the Potency [13]?
A: 0.209 µM (active)

Q: And the Potency [14]?
A: 0.109 µM (active)

Q: And the Potency [7]?
A: 0.332 µM (active)

Q: And the Potency [8]?
A: 0.0148 µM (active)

Q: Which Potency [9] does the source give for `Fc1cc(-c2cccc3ncc(-c4cnn(C5CCNCC5)c4)nc23)cc(F)c1CN1CCOCC1` here?
A: 16.6 µM (active)

Q: And the Potency [2]?
A: 18.7 µM (active)

Q: What about the Potency [3] of the same molecule?
A: 24.3 µM (active)

Q: What about the Potency [4] of the same molecule?
A: inactive

Q: What about the Potency [5] of the same molecule?
A: 24.1 µM (active)

Q: What about the Potency [11] of the same molecule?
A: 18.7 µM (active)

Q: What about the Potency [12] of the same molecule?
A: 26.4 µM (active)

Q: What about the Potency [6] of the same molecule?
A: 27.3 µM (active)

Q: And the Potency [13]?
A: 20.9 µM (active)

Q: And the Potency [14]?
A: 19.3 µM (active)

Q: What about the Potency [7] of the same molecule?
A: 18.7 µM (active)

Q: Which Potency [15] does the source give for `O=C(O)C1(Cc2cccc(Nc3nccs3)n2)CCC(Oc2cccc(Cl)c2F)CC1` (stereo not drawn) here?
A: 1.66 µM (active)

Q: And the Potency [3]?
A: inactive

Q: And the Potency [4]?
A: inactive

Q: And the Potency [16]?
A: 14.8 µM (active)

Q: What about the Potency [11] of the same molecule?
A: inactive

Q: What about the Potency [14] of the same molecule?
A: 0.544 µM (active)

Q: And the Potency [8]?
A: 18.7 µM (active)

Q: And the Potency [17]?
A: inactive

Q: Which results are given for `CC1(O)CC(c2nc(-c3ccc4ccc(-c5ccccc5)nc4c3)c3c(N)nccn23)C1` (stereo not drawn)?
A: Potency [9]: 10.5 µM (active); Potency [2]: 23.5 µM (active); Potency [15]: 0.0418 µM (active); Potency [3]: 19.3 µM (active); Potency [10]: 0.662 µM (active); Potency [16]: 0.935 µM (active); Potency [11]: 2.09 µM (active); Potency [12]: 0.418 µM (active); Potency [6]: 17.2 µM (active); Potency [14]: 0.544 µM (active); Potency [7]: 0.59 µM (active); Potency [17]: inactive

Q: Which Potency [1] does the source give for `C=CC(=O)Nc1cccc(Oc2nc(Nc3ccc(N4CCN(C)CC4)cc3OC)ncc2Cl)c1` here?
A: 0.0372 µM (active)

Q: And the Potency [3]?
A: 27.3 µM (active)

Q: And the Potency [10]?
A: 2.35 µM (active)

Q: What about the Potency [4] of the same molecule?
A: 23.5 µM (active)

Q: And the Potency [16]?
A: 6.62 µM (active)

Q: What about the Potency [11] of the same molecule?
A: 1.18 µM (active)

Q: What about the Potency [6] of the same molecule?
A: 34.3 µM (active)

Q: What about the Potency [13] of the same molecule?
A: 20.9 µM (active)

Q: And the Potency [14]?
A: 4.85 µM (active)

Q: What about the Potency [7] of the same molecule?
A: 7.43 µM (active)

Q: Which Potency [1] does the source give for `Cc1cn2c(-c3cn[nH]c3)cnc2c(Nc2ccc(C(=O)N3CCNCC3)cc2F)n1` here?
A: 18.7 µM (active)

Q: What about the Potency [15] of the same molecule?
A: 1.66 µM (active)

Q: What about the Potency [3] of the same molecule?
A: 17.2 µM (active)

Q: What about the Potency [5] of the same molecule?
A: 24.1 µM (active)

Q: What about the Potency [11] of the same molecule?
A: 18.7 µM (active)

Q: What about the Potency [12] of the same molecule?
A: 16.6 µM (active)

Q: What about the Potency [13] of the same molecule?
A: 16.6 µM (active)

Q: What about the Potency [14] of the same molecule?
A: 13.7 µM (active)

Q: With `O=C(Nc1nc2cccc(-c3ccc(CN4CCS(=O)(=O)CC4)cc3)n2n1)C1CC1` as the molecule, how does the Potency [9] read?
A: 18.7 µM (active)

Q: What about the Potency [2] of the same molecule?
A: 11.8 µM (active)

Q: What about the Potency [15] of the same molecule?
A: 5.26 µM (active)

Q: And the Potency [3]?
A: 19.3 µM (active)

Q: What about the Potency [10] of the same molecule?
A: 10.5 µM (active)

Q: What about the Potency [4] of the same molecule?
A: inactive

Q: And the Potency [16]?
A: 18.7 µM (active)

Q: What about the Potency [11] of the same molecule?
A: 10.5 µM (active)

Q: What about the Potency [6] of the same molecule?
A: 27.3 µM (active)

Q: And the Potency [7]?
A: 18.7 µM (active)

Q: And the Potency [8]?
A: 23.5 µM (active)

Q: What about the Potency [17] of the same molecule?
A: inactive
